According to paper PMC11062922 (Nature Chemical Biology, 2023):

tested on: ERCC2; set-up: species or system human, MV4-11 + K-562 + COLO205 + SK-N-BE2 + OVCAR-8; conditions: read-out: apparent Kd; compound concentrations:100 nM and 1000 nM (sheet 'Samples'); n = 1

Row | Compound | potency estimated from few doses
1 | NCCNS(=O)(=O)c1ccc(-c2ccnc3[nH]ccc23)cc1 [GSK977617A] | 0.203 µM
2 | O=C1NC(=O)C(N2CCc3ccccc32)=C1c1ccccc1Cl [SB-373598] | 0.114 µM
3 | Cl.Cl.NCC(C(=O)Nc1cc(Br)c(-c2ccnc3[nH]ccc23)s1)c1ccccc1.NCC(C(=O)Nc1cc(Br)c(-c2ccnc3[nH]ccc23)s1)c1ccccc1 (centres unmarked) [GSK1269851A] | 0.0375 µM
4 | CC(C)N1CCC(n2cnc(-c3ccc(F)cc3)c2-c2ccnc(N)n2)CC1 [SB-223132] | 0.206 µM
5 | CN1C[C@@H]2Cn3c(c(C4=C(c5cn(C)c6ccccc56)C(=O)NC4=O)c4ccccc43)C[C@H]2C1.Cl [RO0320234-001] | 0.123 µM
6 | Cc1ccc2c(-c3ccncc3)c(-c3ccc(F)cc3)nn2c1.Cl [GW461484A] | 0.214 µM

tested on: FER; set-up: species or system human, MV4-11 + K-562 + COLO205 + SK-N-BE2 + OVCAR-8; conditions: read-out: apparent Kd; compound concentrations:100 nM and 1000 nM (sheet 'Samples'); n = 1

Row | Compound | potency estimated from few doses
7 | NCCNS(=O)(=O)c1ccc(-c2ccnc3[nH]ccc23)cc1 [GSK977617A] | 0.238 µM
8 | O=C1NC(=O)C(N2CCc3ccccc32)=C1c1ccccc1Cl [SB-373598] | 0.183 µM
9 | Cl.Cl.NCC(C(=O)Nc1cc(Br)c(-c2ccnc3[nH]ccc23)s1)c1ccccc1.NCC(C(=O)Nc1cc(Br)c(-c2ccnc3[nH]ccc23)s1)c1ccccc1 (centres unmarked) [GSK1269851A] | 0.0562 µM
10 | CC(C)N1CCC(n2cnc(-c3ccc(F)cc3)c2-c2ccnc(N)n2)CC1 [SB-223132] | 0.358 µM
11 | CNC(=O)c1ccccc1Nc1nc(Nc2ccc(N3CCOCC3)cc2)ncc1Cl.Cl [GSK1576028A] | 0.484 µM
12 | CN1C[C@@H]2Cn3c(c(C4=C(c5cn(C)c6ccccc56)C(=O)NC4=O)c4ccccc43)C[C@H]2C1.Cl [RO0320234-001] | 0.0948 µM
13 | Cc1ccc2c(-c3ccncc3)c(-c3ccc(F)cc3)nn2c1.Cl [GW461484A] | 0.259 µM

tested on: FGFR1; set-up: species or system human, MV4-11 + K-562 + COLO205 + SK-N-BE2 + OVCAR-8; conditions: read-out: apparent Kd; compound concentrations:100 nM and 1000 nM (sheet 'Samples'); n = 1

Row | Compound | potency estimated from few doses
14 | O=C1NC(=O)C(N2CCc3ccccc32)=C1c1ccccc1Cl [SB-373598] | 1.25 µM
15 | Cl.Cl.NCC(C(=O)Nc1cc(Br)c(-c2ccnc3[nH]ccc23)s1)c1ccccc1.NCC(C(=O)Nc1cc(Br)c(-c2ccnc3[nH]ccc23)s1)c1ccccc1 (centres unmarked) [GSK1269851A] | 1.73 µM
16 | CC(C)N1CCC(n2cnc(-c3ccc(F)cc3)c2-c2ccnc(N)n2)CC1 [SB-223132] | 2.19 µM
17 | CNC(=O)c1ccccc1Nc1nc(Nc2ccc(N3CCOCC3)cc2)ncc1Cl.Cl [GSK1576028A] | 0.844 µM

tested on: FLT3; set-up: species or system human, MV4-11 + K-562 + COLO205 + SK-N-BE2 + OVCAR-8; conditions: read-out: apparent Kd; compound concentrations:100 nM and 1000 nM (sheet 'Samples'); n = 1

Row | Compound | potency estimated from few doses
18 | O=C1NC(=O)C(N2CCc3ccccc32)=C1c1ccccc1Cl [SB-373598] | 1.5 µM
19 | Cl.Cl.NCC(C(=O)Nc1cc(Br)c(-c2ccnc3[nH]ccc23)s1)c1ccccc1.NCC(C(=O)Nc1cc(Br)c(-c2ccnc3[nH]ccc23)s1)c1ccccc1 (centres unmarked) [GSK1269851A] | 1.45 µM
20 | CNC(=O)c1ccccc1Nc1nc(Nc2ccc(N3CCOCC3)cc2)ncc1Cl.Cl [GSK1576028A] | 0.616 µM

tested on: FLT4; set-up: species or system human, MV4-11 + K-562 + COLO205 + SK-N-BE2 + OVCAR-8; conditions: read-out: apparent Kd; compound concentrations:100 nM and 1000 nM (sheet 'Samples'); n = 1

Row | Compound | potency estimated from few doses
21 | NCCNS(=O)(=O)c1ccc(-c2ccnc3[nH]ccc23)cc1 [GSK977617A] | 1.05 µM
22 | O=C1NC(=O)C(N2CCc3ccccc32)=C1c1ccccc1Cl [SB-373598] | 0.478 µM
23 | Cl.Cl.NCC(C(=O)Nc1cc(Br)c(-c2ccnc3[nH]ccc23)s1)c1ccccc1.NCC(C(=O)Nc1cc(Br)c(-c2ccnc3[nH]ccc23)s1)c1ccccc1 (centres unmarked) [GSK1269851A] | 1.23 µM
24 | CC(C)N1CCC(n2cnc(-c3ccc(F)cc3)c2-c2ccnc(N)n2)CC1 [SB-223132] | 0.968 µM
25 | CNC(=O)c1ccccc1Nc1nc(Nc2ccc(N3CCOCC3)cc2)ncc1Cl.Cl [GSK1576028A] | 0.309 µM
26 | CN1C[C@@H]2Cn3c(c(C4=C(c5cn(C)c6ccccc56)C(=O)NC4=O)c4ccccc43)C[C@H]2C1.Cl [RO0320234-001] | 0.878 µM
27 | Cc1ccc2c(-c3ccncc3)c(-c3ccc(F)cc3)nn2c1.Cl [GW461484A] | 1.32 µM

tested on: FRK; set-up: species or system human, MV4-11 + K-562 + COLO205 + SK-N-BE2 + OVCAR-8; conditions: read-out: apparent Kd; compound concentrations:100 nM and 1000 nM (sheet 'Samples'); n = 1

Row | Compound | potency estimated from few doses
28 | NCCNS(=O)(=O)c1ccc(-c2ccnc3[nH]ccc23)cc1 [GSK977617A] | 0.832 µM
29 | O=C1NC(=O)C(N2CCc3ccccc32)=C1c1ccccc1Cl [SB-373598] | 0.33 µM
30 | Cl.Cl.NCC(C(=O)Nc1cc(Br)c(-c2ccnc3[nH]ccc23)s1)c1ccccc1.NCC(C(=O)Nc1cc(Br)c(-c2ccnc3[nH]ccc23)s1)c1ccccc1 (centres unmarked) [GSK1269851A] | 0.846 µM
31 | CN1C[C@@H]2Cn3c(c(C4=C(c5cn(C)c6ccccc56)C(=O)NC4=O)c4ccccc43)C[C@H]2C1.Cl [RO0320234-001] | 0.29 µM
32 | Cc1ccc2c(-c3ccncc3)c(-c3ccc(F)cc3)nn2c1.Cl [GW461484A] | 0.887 µM
